# KAT2A inh: inhibitors of human GCN5L2 histone acetyltransferase; Potency, µM (doses to about 58.9 µM), for inactives: at the top dose activity change, negative = inhibition, usual class: inhibitors; GCN5L2 HAT assay, ThioGlo1 CoA-SH fluorescence; AID 504327; hit rate 0.21% among 390,000; note: potency is the fitted concentration of half-maximal effect
#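 Fluorescence readout, Ex340nm/Em540nm: ThioGlo1 (50uM final) reacts with free CoA thiol released as 20nM GCN5L2 acetylates H3(1-25) peptide (75uM) using acetyl-CoA (70uM). Compound and enzyme sat 15 min beforehand; 20 min room-temperature reaction.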
# Giardia killer: Giardia lamblia killing; Giardia lamblia trophozoite viability; activity change, % at 7.66 µM, hits read low; hit rate 0.15% among 340,000; in the data active = activity change below about -80%; inconclusive = between about -30% and that limit;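 note: parasites exposed to compound for two days anaerobically before the ATP read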
#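 Trophozoites 100 cells/well + cpd; 48 hrs, 37 deg C, anaerobic. ATPLite 1-Step added, 15-30 min RT, luminescence read (ATP-based viability).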
# TrxR1 substrate: substrates of rat thioredoxin reductase 1; O89049; Potency, µM (titrated, usually from 114 µM), for inactives: at the top dose activity change, negative = substrate turnover; purified TrxR1 substrate turnover, NADPH consumption readout; hit rate 0.01% among 390,000; note: potency is the fitted concentration of half-maximal effect; nearly all actives have a fitted effect of over 50% in size
# Target sequence (O89049 whole entry, looked up): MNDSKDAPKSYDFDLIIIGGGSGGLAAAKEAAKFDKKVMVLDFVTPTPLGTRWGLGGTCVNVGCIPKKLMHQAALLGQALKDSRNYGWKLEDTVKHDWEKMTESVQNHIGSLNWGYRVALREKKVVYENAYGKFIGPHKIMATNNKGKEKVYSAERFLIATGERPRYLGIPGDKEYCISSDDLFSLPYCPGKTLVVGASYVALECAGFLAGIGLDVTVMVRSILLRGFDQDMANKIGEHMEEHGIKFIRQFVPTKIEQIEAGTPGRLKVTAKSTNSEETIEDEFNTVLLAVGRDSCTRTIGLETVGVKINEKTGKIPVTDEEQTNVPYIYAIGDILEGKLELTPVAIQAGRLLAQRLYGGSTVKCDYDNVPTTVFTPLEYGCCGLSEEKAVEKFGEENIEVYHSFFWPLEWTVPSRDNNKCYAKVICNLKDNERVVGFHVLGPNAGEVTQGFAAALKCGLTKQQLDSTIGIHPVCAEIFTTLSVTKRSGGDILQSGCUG
#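 Rat TrxR1, dispensed at 90 nM, was prereduced with 400 uM NADPH (final) for 5 min at ~22 deg C, then incubated with compound 15 min before 400 uM selenite. A first-read NADPH fluorescence drop versus no-compound background flagged substrates.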
# Pin1 inh: inhibitors of human Pin1 | Potency, µM (doses to about 115 µM), inactives show at the highest dose activity, negative = inhibition, hits mostly inhibitors | hit rate 0.009% among 390,000 | Q13526 | AID 504891 | Pin1 FP peptide displacement, HiFluor488, 10 min; active = well fitted inhibition curve with a large enough effect in the polarisation, with a control signal flat, not every such curve was filed as active; inconclusive = small, poorly fitted or top-dose-only effect, or effect the other way, or a change in a side signal; inactive = no such curve, though single readings can be large or run the other way; the % refers to the polarisation; note: potency is the fitted concentration of half-maximal effect
# TrxR1 inh: inhibitors of rat thioredoxin reductase 1; recombinant rTrxR1, NADPH fluorescence consumption, selenite substrate; Potency, µM (titrated, usually from 114 µM), for inactives: at the highest dose activity change, negative = inhibition, hits mostly inhibitors; hit rate 1% among 390,000; AID 588453; note: potency is the fitted concentration of half-maximal effect; nearly all actives have a fitted effect of over 65% in size
#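 Rat TrxR1 (90 nM in the dispensed reagent) was pre-reduced with 400 uM NADPH for 5 min at room temperature, then incubated with compound for 15 min. After 400 uM selenite was added, NADPH fluorescence (Ex 340/Em 450 nm) was followed for 8 min.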
# GALK inh: galactokinase (human) inhibition; P51570; Purified GALK, Kinase-Glo residual ATP luminescence; Potency, µM (highest dose often 57.5 µM), inactives show at the highest dose activity change, negative = inhibition, hits mostly inhibitors; hit rate 0.007% among 270,000; AID 1868; note: potency is the fitted concentration of half-maximal effect
#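 Galactose (100 uM) and ATP (35 uM) were turned over by 5 nM GALK for 1 h at RT. Kinase-Glo Plus then converted the remaining ATP into a luminescent signal.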
# An asterisk follows results filed as active; ? = inconclusive; / = no result given; ! = not active in a repeat; [ ] = another dose, or the depositor's remark. Only some compounds are listed: those with a hit (about 1.3% of all), similar ones and a draw of the others. Unless noted, calls come from the whole dose curve; as a rule, active = well fitted curve in the direction sought with a large enough effect; inconclusive = small, poorly fitted or top-dose-only effect, or another doubt; inactive = no such curve, though single readings can be large; an effect the other way counts as inactive or inconclusive. % is set by controls: 0 for no effect and ±100 for the full control effect.
SMILES,KAT2A inh,Giardia killer,TrxR1 substrate,Pin1 inh,TrxR1 inh,GALK inh
CCCC(=O)OCCNc1cc(Sc2nc3ccccc3[nH]2)c2nonc2c1[N+](=O)[O-],-11%,-6,-4%,32%,1µM*,1%
Cc1ccc(-c2nc3ccc(Cl)cn3c2Nc2ccccc2)o1,/,9,6%,0%,?,/
O=C(O)c1ccccc1SC1CC(=O)N(c2ccc3c(c2)OCO3)C1=O (stereo not given),0%,-2,8%,-1%,40µM*,3%
COc1ccc(C=O)cc1COc1ccc(NC(C)=O)cc1,/,/,/,2%,/,/
CCCN(CCC)C(=O)c1cc([N+](=O)[O-])cc2c1-c1ccc([N+](=O)[O-])cc1C2=C(C#N)C#N,?,-20,-8%,24%,13µM*,-2%
CN(Cc1ccco1)c1cc(-c2ccc3c(c2)OCO3)ncn1,28µM*,/,/,/,/,/
Cc1c(C)c2cc3c(c(C)c2oc1=O)OCN(CCc1ccc(F)cc1)C3,-16%,/,90%,-6%,-4%,/
CCOc1cc(C2c3c(n[nH]c3C)C(=O)N2c2ccc(C)cc2)ccc1O (stereo not given),-11%,0,1%,0%,?,-3%
Cc1ccc(/C=C/C(=O)OCC(=O)N2CC(=O)Nc3ccccc32)o1,3%,8,-7%[57.1 µM],-1%,28µM*,-1%
CC(C)Cc1ccc(C(C)/C=C2/CCC(CN3CCCCC3)C2=O)cc1 (stereo not given),/,-19,-10%,0%,3.5µM*,/
Cc1cc(C)n2c(=O)c3ccc(Cl)cc3nc2c1C#N,-2%,-9,4%[57.1 µM],?,24%[57.1 µM],1%
O=C(Nc1ccc(N2CCOCC2)cc1)c1ccc([N+](=O)[O-])o1,-2%,-85*,-7%,8%,-23%,-2%
Cc1cc(C)nc(SCC(=O)NC(=O)c2ccccc2O)n1,-4%,-8,-4%[57.1 µM],-9%,13µM*,/
COc1ccc(NC(=S)Nc2ncccc2C)c(OC)c1,-4%,15,6%,-1%,1.8µM*,-1%
COc1ccc(S(=O)(=O)N2CCCCC2)cc1NC(=O)c1ccc([N+](=O)[O-])o1,-2%,-95*,-8%,-4%,-6%,-6%
Cc1ccc(-c2cc(-c3ccc(Cl)cc3)c(C#N)c(N)n2)o1,?,-4,35%,9%,50µM*,-2%
O=C(O)C1(C(=O)O)CCCC1,/,-21,9%[57.1 µM],-4%,7%[2.29 µM],/
CC(=O)N1CCN(/[N+]([O-])=N/Oc2ccc([N+](=O)[O-])cc2[N+](=O)[O-])CC1,/,/,-4%,/,10µM*,/
COc1ccc(S(=O)(=O)c2cc(NS(=O)(=O)c3ccc(Cl)cc3)c(C)c(C)c2O)cc1,4%,/,5%[11.4 µM],-3%,14%,/
COc1ccc(S(=O)(=O)Cc2ccc(C(=O)N3CCc4ccccc4C3)o2)cc1,-9%,-5,6%,1%,50µM*,2%
O=C(O)c1ccccc1SC1=NS(=O)(=O)c2ccccc21,/,/,/,-15%,/,/
Cc1c(C(=O)N(C)Cc2ccccc2)sc2nc(-c3ccc(F)cc3)cn12,-12%,/,3%[57.1 µM],13%,5%[57.1 µM],/
NCCCNc1ncnc2ccc(-c3ccc4c(c3)OCO4)cc12,/,/,/,5%,/,/
CSc1ccccc1NC(=S)NCc1ccc(Cl)cc1,0%,-3,7%,-7%,7%,-7%
CSc1nc(O)c(C(c2ccc(OC(C)C)cc2)c2c(O)nc(SC)[nH]c2=O)c(=O)[nH]1,/,-12,3%[57.1 µM],?,11µM*,/
Cc1cc(C(=O)N/N=C/c2ccc([N+](=O)[O-])o2)c(C)o1,-12%,-97*,-3%,1%,?,-1%
C/C(=N\NC(=O)c1ccccc1NC(=O)c1ccc(Cl)cc1)c1ccncc1,-5%,-96*,-16%[57.1 µM],-2%,16%[57.1 µM],13%
O=C1C(Cl)=C(NC(=O)c2ccccc2)C(=O)C(Cl)=C1NC(=O)c1ccccc1,?,7,-17%,-7%,0.32µM*,-1%
Cc1c(Cl)sn(-c2ccc(Cl)cc2)c1=O,10µM*,-3,-12%,1%,5µM*,-2%
Cc1ccc(-c2nnc(Cc3ccc(Cl)cc3)o2)cc1,-13%,9,-1%,-5%,25%,2%

# Assay outcomes (PubChem)
